# In all, about 310,000 compounds went through this assay and about 14,000 (4.5%) showed an effect of 50% or more. Effects have a minus sign here. For the sample, strong results were picked, then their nearest neighbours and some compounds at random.
# Molecular target: human ether-à-go-go-related gene (hERG) potassium channel (human, UniProt Q12809)
# Experiment: primary screen, population patch clamp on CHO cells stably expressing hERG; higher = less effect of the substance
# 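Further: peak tail current of the secondary pulse compared with the same well before compound.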
# Chain of human ether-à-go-go-related gene (hERG) potassium channel (Q12809 whole entry, looked up): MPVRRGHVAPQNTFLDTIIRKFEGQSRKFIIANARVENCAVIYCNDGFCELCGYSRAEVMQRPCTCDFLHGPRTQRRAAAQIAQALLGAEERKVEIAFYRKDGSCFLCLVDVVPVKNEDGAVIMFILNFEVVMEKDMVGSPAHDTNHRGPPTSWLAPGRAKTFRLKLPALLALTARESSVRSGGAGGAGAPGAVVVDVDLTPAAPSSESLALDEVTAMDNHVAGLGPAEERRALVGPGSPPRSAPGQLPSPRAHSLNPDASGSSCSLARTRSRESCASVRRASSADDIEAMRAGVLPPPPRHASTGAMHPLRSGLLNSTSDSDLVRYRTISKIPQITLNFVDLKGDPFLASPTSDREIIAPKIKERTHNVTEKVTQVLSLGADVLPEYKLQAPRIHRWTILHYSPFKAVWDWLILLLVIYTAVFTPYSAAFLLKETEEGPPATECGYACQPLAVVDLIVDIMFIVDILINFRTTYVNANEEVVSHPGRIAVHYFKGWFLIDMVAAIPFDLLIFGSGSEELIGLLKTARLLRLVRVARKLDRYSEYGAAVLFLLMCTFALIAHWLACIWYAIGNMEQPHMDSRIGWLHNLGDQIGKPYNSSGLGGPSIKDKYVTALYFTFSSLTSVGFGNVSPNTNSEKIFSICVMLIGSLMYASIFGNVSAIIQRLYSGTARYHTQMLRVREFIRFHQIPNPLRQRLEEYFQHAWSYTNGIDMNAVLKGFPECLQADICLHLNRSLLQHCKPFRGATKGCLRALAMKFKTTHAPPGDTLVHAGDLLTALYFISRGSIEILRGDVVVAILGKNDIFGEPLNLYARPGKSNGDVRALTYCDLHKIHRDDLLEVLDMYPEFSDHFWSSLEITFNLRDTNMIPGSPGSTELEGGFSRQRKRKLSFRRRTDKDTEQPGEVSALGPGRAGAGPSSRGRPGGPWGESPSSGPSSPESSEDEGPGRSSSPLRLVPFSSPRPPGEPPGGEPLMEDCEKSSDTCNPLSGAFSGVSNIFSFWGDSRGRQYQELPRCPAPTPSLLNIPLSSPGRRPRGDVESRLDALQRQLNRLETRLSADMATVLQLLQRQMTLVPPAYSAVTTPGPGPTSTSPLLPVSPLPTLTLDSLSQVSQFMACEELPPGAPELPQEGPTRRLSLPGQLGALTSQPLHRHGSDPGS
row,Compound,"hERG current change (%, negative = inhibition) at 10uM"
1,O=C(CN1C(=O)NC(Cc2ccccc2)C1=O)Nc1ccccc1 (centres unmarked),6.7%
2,CCN(CC)CCNC(=S)Nc1ccc2nc(N3CCOCC3)cc(C)c2c1,11.7%
3,COCCCn1c(SCC(=O)O)nc2cc(OC)c(OC)cc2c1=N,9.07%
4,CC(C)(C)c1ccc(C(=O)NCc2cccnc2)cc1,-2.42%
5,COC(=O)c1[nH]c2ccc(F)cc2c1NS(=O)(=O)c1ccc(F)c(C)c1,0.344%
6,Cn1c(NN)nc2sc3c(c2c1=O)CC(C)(C)OC3,9.89%
7,CCN1C(=O)/C(=C\N2CCN(c3ccc(F)cc3)CC2)SC1=S,15.5%
8,CCC[N+]1(CC#CCC(c2ccccc2)c2ccccc2)CCCCC1.[Br-],-66.7%
9,Cc1cc(C(=O)NCCCn2ccnc2)sc1-c1ccccc1,-10.3%
10,CCOc1ccc(CN2CCC(n3nccc3NC(=O)CCCc3ccccc3)CC2)cc1,-78.2%
11,CC(=O)Nc1ccc(S(=O)(=O)NCCCN2CCOCC2)cc1,16%
12,Cc1cccc2cc(CN(CCCN(C)C)C(=S)NCCc3ccccc3)c(=O)[nH]c12,-72%
13,CSc1ccccc1C(=O)N1CCC(CCC(=O)NC2CC2)CC1,11.6%
14,O=C(c1cccn2c(=O)c3cc(Br)ccc3nc12)N1CCC2(CC1)OCCO2,-37%
15,c1cncc(-c2cn(C[C@H]3CC[C@@H]([C@@H]4CC[C@H](Cn5cc(-c6cccnc6)nn5)O4)O3)nn2)c1,-58.5%
16,Cc1cnc(C(=O)Nc2cc(S(=O)(=O)N3CCOCC3)ccc2N2CCN(C)CC2)cn1,-18.6%
17,Cc1ccc(-n2c(SCC(=O)NCc3cccs3)nnc2-c2ccoc2C)cc1,-74.8%
18,CCOC(=O)c1c(NC(=O)CSc2nnc(-c3ccccc3)o2)sc(C(C)=O)c1C,5.01%
19,Cc1cc(C)c(OCC(=O)Nc2nnc(-c3ccco3)o2)c(C)c1,1.74%
20,CN(C)S(=O)(=O)c1ccc(N2CCCC2)c(C(=O)Nc2ccc(F)cc2F)c1,-33.2%
21,COc1ccc(-c2noc(C(C)NS(=O)(=O)c3ccc(NC(C)=O)cc3)n2)cc1 (centres unmarked),17.5%
22,CC(NC(=O)c1ccco1)C1CCCO1 (centres unmarked),-12.7%
23,Cc1c(NC(=S)NC(=O)c2ccccc2Cl)c(=O)n(-c2ccccc2)n1C,33.4%
